# Test results taken from PubChem BioAssay AID588852 (The Scripps Research Institute Molecular Screening Center, 2011).
# About 4,600 (1.3%) of roughly 360,000 compounds were called active. Many of the other results were omitted from the sample, so actives are more common in it than they were. A number with no mark means an inactive call.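 The calls were made as follows: active = percent inhibition above its own plate's cutoff, namely the mean of that plate's compound wells plus 3 SD; inactive = the rest.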
# Target: Muscarinic acetylcholine receptor M1 (Homo sapiens) (UniProt P11229)
# Sequence (P11229 whole entry, looked up): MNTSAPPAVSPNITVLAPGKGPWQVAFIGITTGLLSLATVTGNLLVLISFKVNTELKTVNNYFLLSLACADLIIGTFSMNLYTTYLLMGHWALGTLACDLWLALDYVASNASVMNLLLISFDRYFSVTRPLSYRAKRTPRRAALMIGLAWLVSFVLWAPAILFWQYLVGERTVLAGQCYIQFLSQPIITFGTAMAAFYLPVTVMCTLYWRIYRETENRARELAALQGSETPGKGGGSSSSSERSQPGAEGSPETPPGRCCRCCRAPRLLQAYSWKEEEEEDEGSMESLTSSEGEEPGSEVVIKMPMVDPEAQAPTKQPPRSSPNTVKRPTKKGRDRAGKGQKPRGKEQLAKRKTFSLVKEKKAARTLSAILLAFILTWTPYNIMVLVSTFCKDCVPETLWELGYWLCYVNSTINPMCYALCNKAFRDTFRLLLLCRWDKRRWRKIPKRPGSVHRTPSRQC
# Test: CHRM1 blockers of acetylcholine calcium response – CHO-K1 cells, Fluo-8 calcium fluorescence, 1536-well, primary screen (AID 588852);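 also: peak over basal fluorescence ratio during 140 s after agonist addition; 0% = ACh EC80 plus DMSO and 100% = DMSO alone without agonist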
# Settings: CHO-K1 hM1, Fluo-8 calcium fluorescence, ACh EC80 antagonist; at 3 µM; hits give high values
row,Compound,inhibition
1,CN(C)CCNC(=O)c1ccc(-c2cn3c(-c4ccc(Oc5ccccc5)cc4)cnc3cn2)cc1,-3.33%
2,COc1cc(CN2CCN(Cc3ccc(C)cc3)CC2)c([N+](=O)[O-])cc1OC,-6.59%
3,COc1ccc(CNC(=O)COC(=O)c2ccc(C)c(S(=O)(=O)N3CCOCC3)c2)cc1OC,-2.56%
4,CCCc1nc2c3ccccc3ccn2c1Cc1ccccc1C(F)(F)F,0.78%
5,CCN(CC)CCCC(C)n1c2nc(=O)[nH]c(=O)c-2nc2cc(Cl)ccc21 (stereo not given),49.8% (active)
6,CC1=C(C(=O)N2CCOCC2)CC(CC(=O)NCc2cccs2)C(=O)N1CCCN1CCCC1=O (stereo not given),4.82%
7,Nc1ncnc2c1ncn2[C@@H]1O[C@H](C(=O)N2CCCN(Cc3ccccc3F)CC2)[C@@H](O)[C@H]1O,-21.5%
8,COc1ccc(-c2nc3c(s2)CCc2onc(-c4ccc(OC)cc4)c2-3)cc1,-8.59%
9,CC12CN(Cc3ccccc3)CC(C)(CN(Cc3ccccc3)C1)C2=NO,38.2% (active)
10,CCOc1ccc(CN2CCN(Cc3ccc(C)o3)CC2CCO)cc1 (stereo not given),0.92%
11,CCCCCCCCCCOC(=O)Cn1c(COc2cccc(OC)c2)[n+](C)c2ccccc21,58.2% (active)
12,CN(C)c1ccc(/C=C2\NC(=S)N(Cc3ccccc3)C2=O)cc1,68.3% (active)
13,C[C@H]1CN([C@@H](C)CO)C(=O)CCCn2cc(nn2)CO[C@@H]1CN(C)S(=O)(=O)c1cccc(C#N)c1,-7.84%
14,Cc1cc(Br)cn2c(Cc3cccc(F)c3)c(-c3cccc(Br)c3)nc12,-3.87%
15,CCOC(=O)N1CCN(C(=O)c2ccc3c(=O)n(CCc4ccc(OC)c(OC)c4)c(=O)[nH]c3c2)CC1,62.3% (active)
16,Cc1cc(/C=C2/SC(=O)N(CC(=O)N3CCCC3)C2=O)ccc1N1CCOCC1,-1.78%
17,Cc1cc2nc(-c3ccco3)c(Cc3cccc(F)c3)n2c(C)c1Br,-9.48%
18,Cc1ccc(C(=O)Nc2ccc3c(c2)OCCO3)cc1S(=O)(=O)N1CCOCC1,-13.2%
19,COc1ccc(CC(=O)Nc2ccccc2NC(=O)c2ccco2)cc1OC,-6.85%
20,C[C@@H](C(=O)Nc1ccc2ccccc2c1)[C@@H]1C[C@@]1(C)[C@@H](NC(=O)c1cccnc1)c1ccccc1,-3.75%
21,Cc1cc(=O)oc2cc(OCC3CC(c4ccccc4Cl)=NO3)ccc12 (stereo not given),-6.21%
22,CCOc1ccc(CCN2C(=S)N([C@@H](CC(C)C)CN3CCC[C@@H]3CN3C(=S)NC[C@@H]3Cc3ccc(O)cc3)C[C@@H]2CC(C)C)cc1,5.64%
23,N#C/C(=C\c1ccc(N2CCOCC2)o1)C(=O)N1CCOCC1,-4.72%

row,Compound,inhibition
1,Cn1c(SCC(=O)N2CCCc3ccccc32)nc2ccccc2c1=O,31.9% (active)
2,O=C(NCCN1CCOCC1)c1ccc2c(c1)N(Cc1cccc(Cl)c1)C(=O)c1ccccc1S2(=O)=O,-3.27%
3,CN1CCN(C(=O)N2c3ccccc3CCc3ccccc32)CC1,96.2% (active)
4,NC(=O)c1ccc(NC(=O)COC(=O)C(Cc2ccccc2)NC(=O)c2ccccc2)cc1 (stereo not given),0.83%
5,O=C(COC(=O)c1cc(S(=O)(=O)N2CCOCC2)ccc1F)NC1CC1,-2.77%
6,CC(=O)N1c2ccc(S(=O)(=O)N3CCCC(C(=O)Nc4ccc(C)cc4C)C3)cc2CC1C (stereo not given),-10.3%
7,COc1ccc(C2CC(c3cccs3)=NN2C(=O)CSc2nncs2)cc1OC (stereo not given),-3.74%
8,CC(=O)c1nn(-c2ccccc2)c(=Nc2ccccc2)cc1C,2.25%
9,Cc1cc(C)n(CC(=O)Nc2ccc([N+](=O)[O-])cc2)n1,-1.63%
10,COc1ccc(CCNC(=O)COC(=O)c2ccc[nH]c2=O)cc1,-7.65%
11,CC(=O)c1c(O)cc2n(c1=O)-c1ccc(Cl)cc1C2(C)C,-13.4%
12,COc1ccc(-c2csc(Nc3cccc(C)n3)n2)cc1OC,-13.9%
13,O=C(Cn1cnc2ccccc2c1=O)NCC1COc2ccccc2O1 (stereo not given),-3.89%
14,Cn1c(-c2ccc(C(F)(F)F)cc2)cc2onc(-c3ccccc3)c2c1=O,2.31%
15,Cc1ccc(S(=O)(=O)N2CCC(C(=O)N[C@@H](C)C(=O)NCc3ccccc3)CC2)cc1,4.54%
16,CN1OC[C@@H]2CN(C(=O)C(C)(C)C)[C@H](c3ccc(-n4ccnc4)cc3)C[C@@H]21,13.8%
17,COC(=O)c1ccc2nc(-c3cccc(Br)c3)c(Cc3ccc(OC)cc3C)n2c1,-41.3%
18,CN(CC(=O)Nc1ccc(Cl)c(C(F)(F)F)c1)C(=O)CCC(=O)c1ccccc1,10.7%
19,Cc1c2cnn(CC(=O)NCc3ccccn3)c(=O)c2c(C)n1Cc1ccc(Cl)cc1,-7.49%
20,COc1ccccc1C(=O)Nc1ccc(C)c(S(=O)(=O)N2CCCCC2)c1,5.17%
21,COc1cccc(NC(=O)COc2cccnc2[N+](=O)[O-])c1,-7.66%
22,COc1ccc(NC(=O)c2cc(-c3cc(OC)c(OC)c(OC)c3)nc3ccccc23)c(OC)c1,-10.6%
23,COc1ccc(C2c3c(C)nn(-c4ccccc4)c3NC(=O)N2c2ccccc2)cc1 (stereo not given),-12.4%

row,Compound,inhibition
1,COc1ccc2[nH]c(=O)c(CN(Cc3cccnc3)S(=O)(=O)c3ccccc3F)cc2c1,30.8% (active)
2,CCOc1ccc(CCNC(=O)COC(=O)C2CCN(S(=O)(=O)c3ccccc3)CC2)cc1OCC,-4.87%
3,Cc1nc2c(OCC(=O)C(C)(C)C)cccn2c1N(C)Cc1cccs1,-8.77%
4,CC(=O)N1CCOc2ccc(S(=O)(=O)N3CCC(C(=O)Nc4ccccc4F)CC3)cc21,-13.2%
5,Cc1nnc(SC(C)C(=O)c2c[nH]c3ccccc23)n1C1CC1 (stereo not given),2.35%
6,CCC(C)(C)c1ccc(Oc2ccc(NC(=O)COC(=O)C3=COCCO3)cc2)cc1,24.8% (active)
7,CC(=O)c1cccc(NC(=S)N2CCN(S(C)(=O)=O)CC2)c1,-7.9%
8,CCCc1nnc(SCC(=O)Nc2ccc(C(=O)OCC)cc2)o1,9%
9,Cc1ccccc1N(C(=O)CNC(=O)c1cccs1)C(C(=O)NC1CCCC1)c1ccncc1 (stereo not given),-4.08%
10,COc1cccc(CNc2nc(NCc3cccs3)nc3ccsc23)c1,51.9% (active)
11,OC[C@@H]1CN(Cc2ccc(F)cc2)C[C@H](n2cnc3c(NC4CCCC4)ncnc32)O1,-0.24%
12,Cc1ccc(NC(=O)C(C)c2cccc(C(=O)c3ccccc3)c2)cc1 (stereo not given),28.2% (active)
13,CCN1/C(=C\c2ccc3ccccc3[n+]2CC)Sc2cc(C)ccc21,59% (active)
14,CC(=O)n1cc([C@@H]2C=C(C(=O)N3CCN(Cc4ccc5c(c4)OCO5)CC3)O[C@H](OCc3ccc(CO)cc3)C2)c2ccccc21,15.6%
15,S=C(NCCCc1cnc[nH]1)NCCCN(Cc1ccc(Cl)c(Cl)c1)c1ccc(Br)cn1,0.91%
16,COc1ccc(C(CNC(=O)c2cccnc2SC)N2CCOCC2)cc1 (stereo not given),-5.53%
17,N#C/C(=C/c1ccc(N2CCCCC2)o1)C(=O)NCCc1c[nH]c2ccccc12,44.3% (active)
18,C=CCN(c1ccc(Cl)cc1)S(=O)(=O)c1cccc(C(=O)OCC(=O)N(C)C)c1,-8.38%
19,Cc1onc(C(=O)NN)c1C(=O)N1CCN(C(c2ccccc2)c2ccccc2)CC1,4.44%
20,O=C(CCNc1n[nH]c(=O)[nH]c1=O)N/N=C\c1ccc(Br)cc1,-20%
21,Cc1ccc([C@H]2N[C@]3(CCCN(Cc4ccccc4)C3=O)[C@H]3C(=O)N(Cc4ccccc4)C(=O)[C@@H]23)cc1,-11.4%
22,Cc1cc(N2CCCC2)ccc1NC(=O)COc1ccc(Cl)cc1,38.5% (active)
23,Cc1cccc(NS(=O)(=O)c2ccc(C)c(C(=O)NCC(c3ccccc3)N(C)C)c2)c1 (stereo not given),-6.04%

row,Compound,inhibition
1,Cc1ccc(S(=O)(=O)N2CCN(Cc3cccc(C)c3O)CC2)cc1,4.67%
2,CCOC(=O)c1ccc(NC(=O)Cn2cnc3cc(C)c(C)cc32)cc1,37.4% (active)
3,CC(=O)c1ccc(S(=O)(=O)Nc2ccc(C(=O)NCC(c3ccccc3)N(C)C)cc2)cc1 (stereo not given),16.4%
4,COc1ccc(-c2nc3ccc(Br)cn3c2Cc2ccc(C)cc2)cc1OC,-18.2%
5,Fc1cccc(Cc2c(-c3cccc(Cl)c3)nc3ccc(Br)cn23)c1,-20.5%
6,O=C(CSCc1ccc(Br)cc1)Nc1ccc(S(=O)(=O)N2CCCCCC2)cc1,4.8%
7,Cc1cc(=O)oc2c3c(cc(OCC(=O)NCC(O)c4ccccc4)c12)OC(C)(C)CC3 (stereo not given),-9.2%
8,N=c1c2c3c(sc2nc2n1CCCCC2)CCCC3,89.3% (active)
9,O=C(CSc1nnc2c(n1)[nH]c1ccccc12)NC1CCCCC1,-3.99%
10,COc1cccc(CN(C)C(=O)CC[C@H]2O[C@@H](n3cnc4c(NC(=O)c5ccccc5)ncnc43)[C@H](O)[C@@H]2O)c1,-19.1%
11,CCC(C)Sc1nc2c(cnn2-c2ccc(F)cc2)c(=O)[nH]1 (stereo not given),-10.5%
12,CN(C(=O)CN1CCN(c2cc(-c3ccc(OCc4ccccc4)cc3)ncn2)CC1)c1ccccc1,30.1% (active)
13,O=C(NC(Cc1ccc(O)cc1)C(=O)O)/C(=C/c1ccccc1)NC(=O)c1ccccc1 (stereo not given),-14.6%
14,C[C@H]([C@@H](O)[C@@H](O)[C@@H](C)C(C)(C)C)[C@H]1CC[C@H]2C3CC[C@H]4C[C@H](OS(=O)(=O)O)[C@@H](OS(=O)(=O)O)C[C@]4(C)[C@H]3CC[C@]12C (stereo not given in full),-9.61%
15,COc1ccc(-c2cc3c(c4c2ccn4C)C2CCC3C2)cn1 (stereo not given),3.78%
16,C=C(C)C1CC=C(C)/C(=N/NC(=O)CCCNc2cccc(C)c2)C1 (stereo not given),10%
17,CC(Oc1cc2oc(=O)c3c(c2cc1Cl)CCCC3)C(=O)NCc1ccncc1 (stereo not given),1.37%
18,CC(=O)Nc1cccc(Nc2ccc(C#N)cc2)c1,-8.06%
19,Cc1ccccc1NC(=O)Cc1nc(COC(=O)CNC(=O)c2ccc(Cl)cc2Cl)cs1,-13%
20,Cc1cc(OCCN2CCCC2)cc(C(C)C)c1,82.3% (active)
21,CCCCN(C)C(=O)c1ccc2c(c1)N(CC)C(=O)c1ccccc1S2(=O)=O,37.7% (active)
